Assay results reported in PubChem BioAssay (NCI).
About 83,000 compounds went through this panel and 20% of them were active in at least one assay; those are over-represented in the sample as a whole.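 Cells were grown in 96-well plates and exposed to the test compound at a single concentration for 48 hours; results are reported as percent growth, with values below 10 considered active.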 Calls of active or inactive are those of the source.

Experiments:
Test in all cases: NCI-60 one-dose screen, 48 h (100 = growth as untreated, 0 = no growth, -100 = all killed)
Details in all cases: 10 µM unless noted
SK-MEL-2 melanoma = tested on: SK-MEL-2 melanoma
EKVX NSCLC = tested on: EKVX NSCLC
SN12C renal = tested on: SN12C renal
UO-31 renal = tested on: UO-31 renal
TK-10 renal = tested on: TK-10 renal
ACHN renal = tested on: ACHN renal
A498 renal = tested on: A498 renal
CCRF-CEM leukemia = tested on: CCRF-CEM leukemia
MOLT-4 leukemia = tested on: MOLT-4 leukemia
SR leukemia = tested on: SR leukemia
RPMI-8226 leukemia = tested on: RPMI-8226 leukemia
OVCAR-8 ovarian = tested on: OVCAR-8 ovarian
OVCAR-5 ovarian = tested on: OVCAR-5 ovarian
OVCAR-4 ovarian = tested on: OVCAR-4 ovarian
SK-OV-3 ovarian = tested on: SK-OV-3 ovarian
IGROV1 ovarian = tested on: IGROV1 ovarian
OVCAR-3 ovarian = tested on: OVCAR-3 ovarian
HS 578T breast = tested on: HS 578T breast
NCI/ADR-RES ovarian = tested on: NCI/ADR-RES ovarian
T-47D breast = tested on: T-47D breast

Measured: growth

O=CN1N=C(c2ccc(Cl)cc2)CC1c1cccc(Nc2ccnc3cc(C(F)(F)F)ccc23)c1 (stereo not given)
inactive: SK-MEL-2 melanoma 58% | EKVX NSCLC 58.7% | SN12C renal 87.7% | UO-31 renal 48.5% | TK-10 renal 71% | ACHN renal 61.2% | A498 renal 58.6% | CCRF-CEM leukemia 51.7% | MOLT-4 leukemia 33.8% | SR leukemia 30% | RPMI-8226 leukemia 26.4% | OVCAR-8 ovarian 52.8% | OVCAR-5 ovarian 99.7% | OVCAR-4 ovarian 36.1% | SK-OV-3 ovarian 72.4% | IGROV1 ovarian 74.2% | OVCAR-3 ovarian 62.2% | HS 578T breast 87.7% | NCI/ADR-RES ovarian 55.4% | T-47D breast 42.6%

Nc1ccc(C(=O)Nc2cccc(C(=O)Nc3ccc4c(O)c(N=Nc5ccc(N=Nc6ccc(S(=O)(=O)O)cc6)cc5)c(S(=O)(=O)O)cc4c3)c2)cc1
inactive: SK-MEL-2 melanoma 97.5% | EKVX NSCLC 105% | SN12C renal 101% | UO-31 renal 88.4% | TK-10 renal 97.1% | ACHN renal 106% | A498 renal 107% | CCRF-CEM leukemia 98.5% | MOLT-4 leukemia 92.1% | SR leukemia 92.2% | RPMI-8226 leukemia 103% | OVCAR-8 ovarian 110% | OVCAR-5 ovarian 106% | OVCAR-4 ovarian 101% | SK-OV-3 ovarian 101% | IGROV1 ovarian 102% | OVCAR-3 ovarian 107% | HS 578T breast 106% | NCI/ADR-RES ovarian 99.2% | T-47D breast 108%

C=C(C)[C@@H]1CC[C@]2(C(=O)OCCOCCOCC[P+](c3ccccc3)(c3ccccc3)c3ccccc3)CC[C@]3(C)[C@H](CC[C@@H]4[C@@]5(C)CC[C@H](C)C(C)(C)[C@@H]5CC[C@]43C)[C@@H]12
active: SK-MEL-2 melanoma -71.3% | EKVX NSCLC -67.2% | SN12C renal -75.9% | UO-31 renal -89.8% | TK-10 renal -88.6% | ACHN renal -92.6% | A498 renal -93.7% | CCRF-CEM leukemia -63% | MOLT-4 leukemia -75.4% | SR leukemia -56.8% | RPMI-8226 leukemia -59.3% | OVCAR-8 ovarian -81.3% | OVCAR-5 ovarian -72.2% | OVCAR-4 ovarian -85.6% | SK-OV-3 ovarian -96.9% | IGROV1 ovarian -70.5% | OVCAR-3 ovarian -91.7% | HS 578T breast -39.2% | NCI/ADR-RES ovarian -59.8% | T-47D breast -68.5%

COc1ccc2nc(-c3ccc(Cl)cc3)cc(-c3nnc(SCC(=O)Nc4ccc(/C(C)=N\O)cc4)o3)c2c1
active: SN12C renal -7.09% | SR leukemia 6.61% | OVCAR-8 ovarian 0.357% | OVCAR-4 ovarian -56.1% | NCI/ADR-RES ovarian 1.11%
inactive: SK-MEL-2 melanoma 63.8% | EKVX NSCLC 35.4% | UO-31 renal 77.8% | TK-10 renal 79.4% | ACHN renal 65.6% | A498 renal 64% | CCRF-CEM leukemia 31.1% | MOLT-4 leukemia 12.4% | RPMI-8226 leukemia 18.4% | OVCAR-5 ovarian 81.1% | SK-OV-3 ovarian 87.5% | IGROV1 ovarian 60.2% | OVCAR-3 ovarian 36.8% | HS 578T breast 64.8% | T-47D breast 41.7%

COc1ccc2oc(=O)cc(-c3nc4ccc(N)cc4[nH]3)c2c1
inactive: SK-MEL-2 melanoma 89.5% | EKVX NSCLC 82.2% | SN12C renal 92.4% | UO-31 renal 44.9% | TK-10 renal 96.5% | ACHN renal 79.9% | A498 renal 61.5% | CCRF-CEM leukemia 108% | MOLT-4 leukemia 73.4% | SR leukemia 76.1% | RPMI-8226 leukemia 83.4% | OVCAR-8 ovarian 89.9% | OVCAR-5 ovarian 92.6% | OVCAR-4 ovarian 95.8% | SK-OV-3 ovarian 77.5% | IGROV1 ovarian 76.7% | OVCAR-3 ovarian 86.2% | HS 578T breast 81.5% | NCI/ADR-RES ovarian 88% | T-47D breast 51.8%

FC(F)(F)c1ccc2c(Nc3cccc(C4CC(c5ccccc5)=NN4c4ccc(Cl)cc4)c3)ccnc2c1 (stereo not given)
active: CCRF-CEM leukemia 3.45% | MOLT-4 leukemia 4.86% | SR leukemia -10.9% | RPMI-8226 leukemia -19.5%
inactive: SK-MEL-2 melanoma 87.2% | EKVX NSCLC 82.6% | SN12C renal 37.7% | UO-31 renal 35.9% | TK-10 renal 82.3% | ACHN renal 73.3% | A498 renal 66.3% | OVCAR-8 ovarian 29.8% | OVCAR-5 ovarian 95.5% | OVCAR-4 ovarian 66.6% | SK-OV-3 ovarian 80.9% | IGROV1 ovarian 20.1% | OVCAR-3 ovarian 19.5% | HS 578T breast 84.8% | NCI/ADR-RES ovarian 35.3% | T-47D breast 61.9%

COc1ccc(NC(=O)Nc2ccc(Nc3nc(C)cc(Nc4ccc(C)cc4)n3)cc2)cc1
active: SK-MEL-2 melanoma -61.9% | EKVX NSCLC -70.9% | SN12C renal -71% | UO-31 renal -90.5% | TK-10 renal -95.9% | ACHN renal -99.6% | CCRF-CEM leukemia -7.9% | MOLT-4 leukemia -35.3% | SR leukemia -37.1% | RPMI-8226 leukemia -45.9% | OVCAR-8 ovarian -56.6% | OVCAR-5 ovarian -85.7% | OVCAR-4 ovarian -87.1% | IGROV1 ovarian -70.5% | OVCAR-3 ovarian -95.5% | HS 578T breast -21.6% | NCI/ADR-RES ovarian -56.3% | T-47D breast -60.1%
inactive: A498 renal 107% | SK-OV-3 ovarian 69%

CC(=O)OCC1OC(OC2C(COC(C)=O)OC(OCCC[S-])C(OC(C)=O)C2OC(C)=O)C(OC(C)=O)C(OC(C)=O)C1OC(C)=O.[Au+].c1ccc(CN2[CH-]N(Cc3ccccc3)C(c3ccccc3)=C2c2ccccc2)cc1 (stereo not given)
inactive: SK-MEL-2 melanoma 13.4% | EKVX NSCLC 28.1% | TK-10 renal 38.5% | ACHN renal 15.1% | CCRF-CEM leukemia 11.5% | MOLT-4 leukemia 15.3% | SR leukemia 11% | OVCAR-8 ovarian 22% | OVCAR-5 ovarian 62.4% | OVCAR-4 ovarian 17.5% | SK-OV-3 ovarian 13% | IGROV1 ovarian 35.3% | HS 578T breast 47.5% | NCI/ADR-RES ovarian 96.6% | T-47D breast 18.8%
active: SN12C renal 9.26% | UO-31 renal 9.47% | A498 renal -1.67% | RPMI-8226 leukemia -6.87% | OVCAR-3 ovarian -2.96%

O=c1[nH]nc(-c2ccccc2)c2sc(NC(=S)Nc3ccc(Cl)cc3)nc12
inactive: SK-MEL-2 melanoma 85.5% | EKVX NSCLC 83% | SN12C renal 103% | UO-31 renal 84.4% | TK-10 renal 96.5% | ACHN renal 102% | A498 renal 86% | CCRF-CEM leukemia 99.2% | MOLT-4 leukemia 79.6% | SR leukemia 91.7% | RPMI-8226 leukemia 87.8% | OVCAR-8 ovarian 89.6% | OVCAR-5 ovarian 98.6% | OVCAR-4 ovarian 91.6% | SK-OV-3 ovarian 62.3% | IGROV1 ovarian 94.2% | OVCAR-3 ovarian 97.5% | HS 578T breast 102% | NCI/ADR-RES ovarian 95.3% | T-47D breast 59%

Cc1cnc(SCc2ccc(Cl)cc2Cl)nc1Nc1ccc(Cl)c(Cl)c1
inactive: SK-MEL-2 melanoma 87.9% | EKVX NSCLC 94.2% | SN12C renal 93% | UO-31 renal 74.6% | TK-10 renal 100% | ACHN renal 96.4% | A498 renal 85.7% | CCRF-CEM leukemia 85.6% | MOLT-4 leukemia 59.5% | SR leukemia 72% | RPMI-8226 leukemia 86.7% | OVCAR-8 ovarian 91.9% | OVCAR-5 ovarian 103% | OVCAR-4 ovarian 93.9% | SK-OV-3 ovarian 97.9% | IGROV1 ovarian 82.8% | OVCAR-3 ovarian 99.6% | HS 578T breast 90.8% | NCI/ADR-RES ovarian 95.9% | T-47D breast 68%

COc1cc(N=Nc2cc(S(=O)(=O)O)cc3cc(S(=O)(=O)O)cc(O)c23)c(C)cc1N=Nc1c(S(=O)(=O)O)cc2cc(Nc3ccccc3)ccc2c1O
inactive: SK-MEL-2 melanoma 103% | EKVX NSCLC 107% | SN12C renal 103% | UO-31 renal 81.3% | TK-10 renal 91.1% | ACHN renal 108% | A498 renal 108% | CCRF-CEM leukemia 100% | MOLT-4 leukemia 86.8% | SR leukemia 76.5% | RPMI-8226 leukemia 103% | OVCAR-8 ovarian 106% | OVCAR-5 ovarian 111% | OVCAR-4 ovarian 97.8% | SK-OV-3 ovarian 102% | IGROV1 ovarian 96.6% | OVCAR-3 ovarian 97.2% | HS 578T breast 108% | NCI/ADR-RES ovarian 110% | T-47D breast 93.4%

COc1ccc2oc(=O)cc(-c3c(C#N)c(N)n4nc(N)c(C#N)c4c3C#N)c2c1
inactive: SK-MEL-2 melanoma 91.7% | EKVX NSCLC 100% | SN12C renal 103% | UO-31 renal 94.4% | TK-10 renal 90.4% | ACHN renal 101% | A498 renal 113% | CCRF-CEM leukemia 106% | MOLT-4 leukemia 86% | SR leukemia 115% | RPMI-8226 leukemia 110% | OVCAR-8 ovarian 111% | OVCAR-5 ovarian 96.8% | OVCAR-4 ovarian 111% | SK-OV-3 ovarian 93.2% | IGROV1 ovarian 94.4% | OVCAR-3 ovarian 91.9% | HS 578T breast 104% | NCI/ADR-RES ovarian 104% | T-47D breast 84.1%

COc1cc(NC(=O)Nc2cnc(Nc3ccc(N4CCOCC4)cc3)nc2Oc2ccc(C(F)(F)F)cc2)cc(OC)c1
inactive: SK-MEL-2 melanoma 108% | EKVX NSCLC 106% | SN12C renal 102% | UO-31 renal 84.7% | TK-10 renal 116% | ACHN renal 105% | A498 renal 110% | CCRF-CEM leukemia 89.4% | MOLT-4 leukemia 90.5% | SR leukemia 79.9% | RPMI-8226 leukemia 92.5% | OVCAR-8 ovarian 100% | OVCAR-5 ovarian 116% | OVCAR-4 ovarian 111% | SK-OV-3 ovarian 104% | IGROV1 ovarian 104% | OVCAR-3 ovarian 110% | HS 578T breast 99.4% | NCI/ADR-RES ovarian 104% | T-47D breast 98.4%

O=C1NN(c2ccccc2)C(c2ccc3c(c2)OCO3)N2CCC[C@@H]12 (stereo not given in full)
inactive: SK-MEL-2 melanoma 89.8% | EKVX NSCLC 102% | SN12C renal 110% | UO-31 renal 85.4% | TK-10 renal 92.2% | ACHN renal 101% | A498 renal 97.5% | CCRF-CEM leukemia 108% | MOLT-4 leukemia 102% | SR leukemia 92.1% | RPMI-8226 leukemia 105% | OVCAR-8 ovarian 96.8% | OVCAR-5 ovarian 108% | OVCAR-4 ovarian 108% | SK-OV-3 ovarian 99% | IGROV1 ovarian 89.7% | OVCAR-3 ovarian 100% | HS 578T breast 104% | NCI/ADR-RES ovarian 97.9% | T-47D breast 90.9%

COc1cccc(NC(=O)Nc2ccc(Nc3ncnc4[nH]c(C)c(C)c34)cc2)c1
inactive: SK-MEL-2 melanoma 104% | EKVX NSCLC 96.5% | SN12C renal 95% | UO-31 renal 85.2% | TK-10 renal 112% | ACHN renal 102% | A498 renal 107% | CCRF-CEM leukemia 86.1% | MOLT-4 leukemia 78.8% | SR leukemia 91.1% | RPMI-8226 leukemia 90.8% | OVCAR-8 ovarian 91.7% | OVCAR-5 ovarian 114% | OVCAR-4 ovarian 109% | SK-OV-3 ovarian 102% | IGROV1 ovarian 115% | OVCAR-3 ovarian 113% | HS 578T breast 83.9% | NCI/ADR-RES ovarian 107% | T-47D breast 89.8%
